Measured values reported in PubChem BioAssay (NCI).
The panel holds about 83,000 compounds, 20% with a hit somewhere; the sample as a whole holds those more often.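 In brief: 96-well plates, 48 h treatment, single concentration, percent growth endpoint.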 A number with no mark means an inactive call. The source made the active and inactive calls. The calls were made as follows: active = growth percent below 10; inactive = the rest.

System: HL-60(TB) leukemia
Test: NCI-60 one-dose screen, 48 h (100 = growth as untreated, 0 = no growth, -100 = all killed)
Details: 10 µM unless noted

Structure (SMILES) | growth
CCOC(=O)[C@@H]1CSC(CC)=C(C(=O)O)N1 | -17.3% (active)
Cn1cc(-c2csc(-c3c[nH]c4ccc(F)cc34)n2)c2cccnc21 | 24.5%
COC(=O)c1c2c(c(C)[n+]([O-])c1C)C(=O)C=C(NCc1cccc(Cl)c1)C2=O | -31.8% (active)
COc1ccc(C2CC(c3ccc(Nc4ccnc5cc(Cl)ccc45)cc3)=NN2C=O)cc1 (stereo not given) | -42.6% (active)
O=C(NCCN1CCOCC1)c1cncnc1Nc1ccc2c(ccn2Cc2ccccn2)c1 | 99.7%
CCN1C(=O)N(CC)C2Nn3c(s/c(=C4\C(=O)Nc5ccccc54)c3=O)=NC21 (stereo not given) | 27.8%
CC(NCCC(c1ccccc1)c1ccccc1)c1ccccc1 (stereo not given) | 14.6%
COc1ccc(-c2nc(SCC(=O)c3ccc(Br)cc3)[nH]c(=O)c2C#N)cc1 | 91.5%
CCO/C=N/C1=C(C#N)C(c2ccc(OC)cc2)c2c(c3ccccc3n(C)c2=O)O1 (stereo not given) | 102%
COc1ccc2c(c1)CC=C1[C@@H]2CC[C@]2(C)C(=O)/C(=N/O)C[C@@H]12 | 53.4%
COc1cc(C)c(Cc2cnc(N)nc2N)cc1OC | 129%
O=c1[nH]c2c(ccc3cnccc32)c2c1CCC2 | 13.4%
COc1cccc(C(=O)NNc2nc(Cl)nc(N3CCN(C(c4ccccc4)c4ccccc4)CC3)n2)c1 | 0.787% (active)
Nc1c(C(=O)c2ccccc2)sc2nc(-c3cc4ccccc4o3)cc(-c3ccc(Cl)cc3)c12 | 114%
CC[N+]1(CC)CC[N+]2(CCCC(C)CC2)CC1 (stereo not given) | 101%
